# Measured values reported in PubChem BioAssay.
# Assay: Plasmodium falciparum growth inhibition, primary screen, strain 3D7, DAPI fluorescence, 100 nL (AID 1184);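 further: parasites grown inside human red blood cells in medium with human serum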
# Settings: P. falciparum 3D7 growth, 3 d, higher = more signal
row,Compound,z-score
1,Cc1cc(C)c(C(O)C2C=CC3C(=O)N(c4ccccc4)C(=O)C3N2Nc2ccccc2)c(C)c1 (stereo not given),-0.0689
2,CC(C)NC(=O)[C@@]1(Cc2ccccc2I)c2ccccc2C(=O)N(Cc2ccccc2C(F)(F)F)[C@H]1c1ccc(CO)cc1,-1.09
3,COc1ccc(CCNC(=O)[C@@H]2c3ccccc3C(=O)N(Cc3ccccc3)[C@H]2c2ccc(CO)cc2)cc1,-1.08
4,COC(=O)C(CC#Cc1ccc2c(c1)[C@]1(C(=O)N2)[C@H](c2ccccc2OCCO)N2[C@H](c3ccccc3)[C@H](c3ccccc3)OC(=O)[C@H]2[C@@H]1C(=O)Nc1nc2ccccc2s1)C(=O)OC,-2
5,C=CCN1C(=O)[C@@]2(O[C@@H](CCO)[C@H]([Si](C)(C)c3ccc(OC)cc3)[C@H]2C)c2cc(NC(=O)[C@H](C)O)ccc21,-2.83
6,O=C(O)[C@]1(CCS(=O)(=O)c2ccccc2)N=C(c2ccc(OCCCO)cc2)O[C@@H]1c1ccccc1,-0.212
7,CC1=C2[C@@H](CCc3ccccc3)OB(O)C[C@@H]2[C@@H]2C(=O)C=CC(=O)[C@@H]2C1,-1.15
8,CN(C)C(=O)[C@@]1(CCC(=O)OC(C)(C)C)COC(c2ccc(OCCCO)cc2)=N1,0.388
9,COCCOC(=O)N1C(=O)[C@@]2(c3cc(C#CCC(C(=O)OC)C(=O)OC)ccc31)[C@H](C(=O)N1CCCCCCC1)[C@H]1C(=O)O[C@H](c3ccccc3)[C@H](c3ccccc3)N1[C@@H]2c1ccc(O)cc1,-2.22
10,COc1ccc([Si](C)(C)[C@@H]2[C@@H](CCO)O[C@]3(C(=O)N(Cc4ccccc4)c4ccc(N5CCCCC5=O)cc43)[C@H]2C)cc1,-2.89
11,Cc1ccc(N2C(=O)c3ccccc3[C@](C)(C(=O)NC(C)C)[C@@H]2c2ccc(CO)cc2)nc1,-0.736
12,COC(=O)[C@]1(Cc2ccccc2N=[N+]=[N-])N=C(c2ccc(OCCCO)cc2)O[C@@H]1c1ccccc1,-1.44
13,C=CC[C@]1(C(=O)NCC(O)CO)N=C(c2ccc(OCCCO)cc2)O[C@H]1c1ccccc1N=[N+]=[N-] (stereo not given in full),-2.3
14,C=C(/C(=C/C[C@@H](OC(C)=O)c1ccccc1OCCO)c1cnc2ccccc2c1)C(C)C,-2.62
15,CCN(CC)c1ccc(N2CC=CC34O[C@@H]5/C=C\CCCOC(=O)C5[C@H]3C(=O)N(CCCCCCO)[C@@H]4C2=O)cc1 (stereo not given in full),-0.789
16,COCCCNC(=O)[C@@]1(Cc2ccccc2N=[N+]=[N-])N=C(c2ccc(OCCCO)cc2)O[C@H]1c1ccccc1CN=[N+]=[N-],-2.23
17,COc1ccccc1CN1C(=O)c2ccccc2[C@@]2(Cc3ccccc3N(C3CC3)C2=O)[C@@H]1c1ccc(CO)cc1,0.35
18,COC(=O)C(CC#Cc1ccc2c(c1)[C@]1(C(=O)N2)[C@H](c2ccc(OCCO)cc2)N2[C@H](c3ccccc3)[C@H](c3ccccc3)OC(=O)[C@H]2[C@@H]1C(=O)O)C(=O)OC,0.663

row,Compound,z-score
1,CC(C)CCC[C@@H](C)[C@H]1CC[C@@]2(C)C3=C(CC[C@]12C)[C@@]1(C)CC[C@H](OC(=O)C(C)(C)C)C(C)(C)C1CC3 (stereo not given in full),-1.29
2,COCCCNC(=O)[C@@]1(C)c2ccccc2C(=O)N(c2ccc(C)cn2)[C@H]1c1ccc(CO)cc1,0.563
3,O=C1O[C@@H](c2ccccc2)[C@@H](c2ccccc2)N2[C@@H](c3ccc(O)cc3)[C@]3(C(=O)Nc4ccc(C#CC5(O)CCCCCC5)cc43)[C@@H](C(=O)N3CCN(c4ncccn4)CC3)[C@H]12,-2.02
4,COC(=O)C(CC#Cc1ccc2c(c1)[C@]1(C(=O)N2)[C@H](c2ccc(O)cc2)N2[C@H](c3ccccc3)[C@H](c3ccccc3)OC(=O)[C@H]2[C@@H]1C(=O)O)C(=O)OC,-0.102
5,C=CC[C@@]1(C(=O)NCCN2CCOCC2)N=C(c2ccc(OCCCO)cc2)O[C@@H]1c1ccccc1,-0.825
6,NC(=O)[C@H]1[C@@H]2C(=O)O[C@@H](c3ccccc3)[C@@H](c3ccccc3)N2[C@@H](c2ccc(O)cc2)[C@]12C(=O)Nc1ccc(C#CC3(O)CCCCCC3)cc12,-1.85
7,CC(C)C[C@@H]1NC(=O)[C@@]23C(=O)N[C@@H](Cc4ccccc4)C2[C@H](C)[C@@]2(C)O[C@H]2C3/C=C/C/C=C\CNC(=O)[C@@H]2CCCN2C1=O (stereo not given in full),0.817
8,[N-]=[N+]=NCc1ccccc1[C@H]1OC(c2ccc(OCCCO)cc2)=N[C@@]1(Cc1ccccc1)C(N)=O,-0.676
9,CCOC(=O)C1=CC[C@@H](c2ccccc2)N(S(=O)(=O)c2ccc(C)cc2)[C@H]1C=C(C)C,-2.17
10,CCCCC(=C=CC[C@H](O)c1cccc(OCCO)c1)C[C@H](O)COCc1ccccc1,-1.88
11,CN(C)C(=O)[C@]1(Cc2ccccc2N=[N+]=[N-])N=C(c2ccc(OCCCO)cc2)O[C@@H]1c1ccccc1CN=[N+]=[N-],-2.48
12,COC(=O)[C@@]1(Cc2ccccc2)[C@H]2c3cc(C(=O)N(C)C)n(Cc4ccccn4)c3C[C@H]2CN1C(=O)c1ccccc1,-0.847
13,COC(=O)[C@]1(Cc2ccccc2CN=[N+]=[N-])N=C(c2ccc(OCCCO)cc2)O[C@@H]1c1ccccc1CN=[N+]=[N-],-2.27
14,C=CCN1C(=O)[C@@]2(O[C@@H](CCn3cc([C@H](O)c4ccccc4)nn3)[C@H]([Si](C)(C)c3ccc(OC)cc3)[C@H]2C)c2cc(NC(=O)c3ccc(OC)cc3)ccc21,-2.7
15,CCCC[C@@H](O)C1=C(COc2ccccc2)Cn2c(=O)n(-c3ccccc3)c(=O)n2[C@H]1CO,-0.471
16,CC[C@@H]1[C@@H]2C3C(=O)N(CC)C(=O)C3CC(=O)[C@@H]2[C@H](c2ccc(C)cc2)N1S(=O)(=O)c1ccc(C)cc1 (stereo not given in full),-0.226
17,COc1ccc([Si](C)(C)[C@@H]2[C@@H](CC(=O)N3Cc4ccccc4C[C@H]3CO)O[C@]3(C(=O)N(Cc4cccc(N5CCCCC5=O)c4)c4ccccc43)[C@H]2C)cc1,-2.91
